# Source: PubChem BioAssay (National Center for Advancing Translational Sciences (NCATS))
# D1 antagonist = human D1 dopamine receptor antagonism | P21728 | HEK293 TREx D1 cells, calcium flux, dopamine EC80; hits give low values | activity change, negative = inhibition, % at 10 µM | hit rate 3.2% among 360,000; in the data active = activity change below about -30%; note: % is set by controls: 0 for no effect and ±100 for the full control effect
#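 Calcium flux readout: force-coupled, inducible Hek293 Trex D1 line, cells induced overnight at 30 C with tetracycline, dye-loaded 30–90 min at RT. Antagonism scored against EC80 dopamine challenge given 180 s after compound.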
# D1 agonist = activates the human D1 dopamine receptor; P21728; HEK293 T-REx D1 cells, calcium flux, agonist mode; activation, % at 2 µM; hit rate 1% among 360,000; in the data active = activation above about 30%; note: 0% is about no effect
#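 Tetracycline-induced HEK293 TREx D1 cells, force-coupled to calcium signalling, were dye-loaded with a no-wash calcium kit. Compound was pin-added after a 10 s baseline. Fluorescence was read kinetically at 1 cycle/s for 180 s, with calcium rises flagged as agonism.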
# D1 PAM = potentiators of human D1 dopamine receptor | P21728 | hit rate 0.036% among 360,000 | potentiation, % at 10 µM | HEK293 TREx D1 cells, calcium flux, dopamine EC20 potentiation; in the data active = potentiation above about 30%; note: 0% is about no effect
# D3 antag = D3 dopamine receptor (human) antagonism; D3R cells, DiscoveRx beta-arrestin luminescence, antagonist mode; hits give low values; max response, negative = inhibition, %; hit rate 2.5% among 360,000; AID 652054; in the data active = max response below about -50%; inconclusive = no clear call, values can overlap the other calls; note: % is set by controls: 0 for no effect and ±100 for the full control effect
# Target sequence (P35462 whole entry, looked up): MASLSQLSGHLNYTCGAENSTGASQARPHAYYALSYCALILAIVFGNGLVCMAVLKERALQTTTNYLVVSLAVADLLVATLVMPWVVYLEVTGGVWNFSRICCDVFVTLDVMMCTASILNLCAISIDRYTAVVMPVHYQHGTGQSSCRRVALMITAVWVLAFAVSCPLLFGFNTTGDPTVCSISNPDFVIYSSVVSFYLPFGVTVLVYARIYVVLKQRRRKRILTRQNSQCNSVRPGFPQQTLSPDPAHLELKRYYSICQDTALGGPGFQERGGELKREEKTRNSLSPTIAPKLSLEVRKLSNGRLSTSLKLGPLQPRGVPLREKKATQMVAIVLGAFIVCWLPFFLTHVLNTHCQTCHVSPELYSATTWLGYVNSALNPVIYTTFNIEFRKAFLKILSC
#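 Cells plated overnight at 1500 cells/well, then exposed to library compounds with dopamine controls for 90 minutes at 37 degrees C. DiscoveRx reagent added for 30–60 minutes at room temperature; luminescence read, quantitative HTS format.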
# D3 ag = D3 dopamine receptor (human) agonism. hit rate 0.58% among 410,000. P35462. max activation, %. D3R DiscoveRx beta-arrestin cells, luminescence, 90 min; in the data active = max activation above about 30%; note: 0% is about no effect
#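 Agonist-mode cell screen: cells plated at 1500/well and incubated overnight at 37 °C, then exposed to library compounds for 90 min at 37 °C. Detection reagent was added for 30–60 min at room temperature, and luminescence was read.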
# Starred values were filed as active, the others as inactive; ? = inconclusive; / = not tested or not shown. Hits are enriched below; roughly 6.1% of the tested compounds scored in any of these assays.
SMILES,D1 antagonist,D1 agonist,D1 PAM,D3 antag,D3 ag
CCC[C@@H](CN1CCC[C@H]1CN1C(N)=NC[C@@H]1Cc1ccccc1)N1C[C@@H](Cc2ccccc2)N(CCCC2CCCC2)C1=N,/,/,/,-64.1*,-55.4
CC(C)Oc1ccc(C(=O)NC2CCN(Cc3ccccc3)CC2)cc1,2.3,4.5,-1.1,12.1,-4.7
N#Cc1nc(-c2ccc(OCc3ccccc3)cc2)oc1N1CCC(C(N)=O)CC1,-35.5*,13.8,-5.5,29.7,-1.5
Cc1ccc(S(=O)(=O)N2CCC(C(=O)NCCc3ccc(S(N)(=O)=O)cc3)CC2)cc1,10.1,0.7,10.8,12.1,37.3*
CCN(CC)S(=O)(=O)c1ccc(C(=O)NC2CC(=O)N(c3ccc(OC)c(OC)c3)C2)cc1 (centres undefined),/,6.1,-0.2,/,9.2
CCOC(=O)N1CCN(c2cc(NCCC(=O)O)c3c4c(onc24)-c2ccccc2C3=O)CC1,13.2,1.5,3.2,-76.8*,-6.5
Cc1ccc(S(=O)(=O)N2C[C@@H]3[C@H]4CC[C@H](C4)[C@@H]3[C@@H](C)[C@@H]2C2CCCCC2=O)cc1 (some centres undefined),/,/,/,-2.9,-38.3
O=C(NC(Cc1ccccc1)C(=O)O)C1CCN(S(=O)(=O)c2cccc(C(F)(F)F)c2)CC1 (centres undefined),0.0,1.3,-1.9,-19.7,3.8
Cc1cc(C(=O)NCCCN2CCN(c3cc(Cl)ccc3C)CC2)n(-c2ccccc2)n1,-7.0,1.9,1.5,-65.3*,-12.1
Cn1ccc2c(OCC(=O)Nc3ccc(OC(F)(F)F)cc3)cccc2c1=O,/,-1.8,-2.5,/,8.9
CCCCCNCc1ccc(Cl)cc1,-13.7,4.2,1.6,-9.4,2.2
CCOc1ccccc1OCCCNCc1ccco1,-1.6,6.2,-5.9,-27.4,-30.9
COc1ccc(N2CCN(C(=O)c3cc4c(-c5cccc(OC)c5)nn(C)c4s3)CC2)cc1,-3.2,4.2,-0.1,13.2,1.4
CC(C)c1ccc(NC(=S)NC2CCN(Cc3ccccc3)CC2)cc1,-27.0,36.4*,-7.0,?,-20.9
Cc1ccc2c(c1)N(C(=O)CCC(=O)N1CCN(c3ccccc3)CC1)CCO2,-49.9*,1.8,-11.1,30.3,2.0
CC(Oc1ccc2c3c(c(=O)oc2c1)CCCC3)C(=O)NCC(O)c1ccccc1 (centres undefined),9.8,0.1,7.5,12.7,-7.7
COc1ccc(N(Cc2cccs2)C(=O)c2ccc(C(C)(C)C)cc2)cc1,2.2,14.2,-0.8,/,-21.8
COc1cc(NS(=O)(=O)c2ccc(C(=O)O)cc2)c2nc(C)ccc2c1,19.5,1.3,10.6,/,/
O=C(NCCCN1CCOCC1)c1ccc2c(c1)N(Cc1ccc(Cl)cc1)C(=O)c1ccccc1S2=O (centres undefined),3.1,16.3,3.2,-19.0,-0.3
C=CCn1c(SCC(=O)Nc2sccc2C(N)=O)nc2ccc(Cl)cc2c1=O,-11.6,1.0,-0.8,106.5,18.7
O=C1NC[C@H](Cc2ccccc2)N(CC2CCN(CCc3ccc(-c4ccccc4)cc3)CC2)C1=O,/,/,/,-78.1*,-46.2
O=C(CN1CCN(c2ccc([N+](=O)[O-])cc2)CC1)Nc1ccccn1,-14.5,15.5,-8.5,-5.9,5.6
CCOC(=O)c1c(C)sc(-c2c(-c3ccccc3)[nH]c3[nH]c(=O)[nH]c(=O)c23)c1O,-2.1,39.5*,-0.1,/,-16.4
OC(COc1ccc(Cl)cc1)CN1CCCCC1 (centres undefined),7.8,5.6,-3.4,-54.8*,-20.3
CC(=O)c1ccc(OCC(O)CN2CCN(c3ccc(F)cc3)CC2)cc1 (centres undefined),-14.7,3.6,-1.4,?,9.1
SMILES,D1 antagonist,D1 agonist,D1 PAM,D3 antag,D3 ag
O=C(Nc1ccccc1)c1nc[nH]c1C(=O)N1CCN(c2ccccc2)CC1,/,1.5,2.5,-13.4,19.9
Cn1c(=O)oc2cc(S(=O)(=O)N3CCCC(C(=O)N4CCN(c5cccc(Cl)c5)CC4)C3)ccc21 (centres undefined),-31.7*,5.9,-2.8,/,10.6
CCCOc1ccc(N2C(=O)CC(NCc3ccncc3)C2=O)cc1 (centres undefined),-58.6*,0.9,1.4,0.0,-0.1
CCCNC(=O)COC(=O)c1cc(C)nc2ccccc12,5.3,2.0,0.0,-1.8,0.2
CC(=O)Oc1ccc(N2C(=O)c3cccc4c([N+](=O)[O-])ccc(c34)C2=O)cc1,-41.4*,2.1,-7.5,-99.9*,-13.5
O=C(N/N=C\c1cc2c(cc1Cl)OCO2)c1cccnc1,15.0,0.8,4.9,15.7,1.9
CCCC1(c2ccccc2)NC(=O)N(CC(=O)Nc2cc(OC)cc(OC)c2)C1=O (centres undefined),6.5,34.7*,/,-3.1,-5.8
CS(=O)c1nc(-c2ccc(Br)cc2)cc(-c2ccccc2)c1C#N (centres undefined),-27.4,2.5,-6.2,-56.3*,-2.6
CC(=O)Nc1ccc(S(=O)(=O)N2CCN=C2SCc2ccccc2C)cc1,-25.4,17.6,-11.6,0.7,3.7
COc1ccc(N2CCN(CCCNC(=O)Cn3c(=O)c4cccn4c4ccccc43)CC2)cc1,11.2,-0.8,-1.1,-60.3*,-4.7
NC(=O)NOCc1ccc(Cl)cc1Cl,13.4,0.7,6.5,1.7,-3.3
COc1ccc(N2CCN(c3oc(-c4ccc(COc5cccc(C)c5)o4)nc3C#N)CC2)cc1,4.6,4.2,0.0,/,-11.3
CC(C)C[C@H]1CNC(=O)C(=O)N1CC1CCN(CCc2ccc(-c3ccccc3)cc2)CC1,/,/,/,-59.8*,-45.0
O=C(/C=C/[C@H]1O[C@@H](n2cnc3c(NC(=O)c4ccccc4)ncnc32)[C@H](O)[C@@H]1O)NCc1ccc2c(c1)OCO2,/,/,/,-24.0,-2.1
COc1ccc(CNc2nc(NCc3ccc(OC)c(OC)c3)n(C(=O)c3cccs3)n2)cc1OC,1.7,3.1,2.3,59.9,45.4*
COC(=O)c1ccc(Nc2ncnc3c2cnn3-c2cccc(C)c2)cc1,-37.9*,0.9,-11.8,0.0,1.9
CC(NC(=O)C1CCCC1)c1ccc(Br)cc1 (centres undefined),-3.4,4.9,4.5,-17.2,19.6
COc1cc(C=O)ccc1OCCCCOc1ccccc1[N+](=O)[O-],-23.7,8.3,-3.8,49.8,2.1
Fc1ccc(Nc2cncc(-c3ccsc3)c2)cc1Cl,/,/,/,-51.9*,-13.5
Cc1ccc2c(=O)cc(C(=O)Nc3c(C)cccc3C)oc2c1,-32.1*,-1.9,-2.7,/,4.2
COc1ccccc1CCNCc1ccc(OC)c(OCc2ccccc2)c1,-58.3*,62.2*,-11.6,?,-61.5
CCN(CCn1cccn1)Cc1nc(Cc2cccc(F)c2)no1,-3.2,2.7,-1.4,4.9,-10.5
CCSc1ccccc1C(=O)N1CCN(c2nc3ccccc3s2)CC1,/,31.1*,8.4,/,-9.0
